From PubChem
Sampled rows, rich in hits. Any-hit rate of the full collection: about 1.5%.
FEN1 inhibitor – inhibitors of human flap endonuclease 1 | Recombinant FEN1 flap cleavage, fluorescence, 15 min | Potency, µM (doses to about 114 µM), without a hit: at the highest dose activity change, negative = inhibition, usual class: inhibitors | 390,000 tested, 0.35% active | P39748; note: potency is the fitted concentration of half-maximal effect; nearly all actives have a fitted effect of over 65% in size
Target sequence (P39748 whole entry, looked up): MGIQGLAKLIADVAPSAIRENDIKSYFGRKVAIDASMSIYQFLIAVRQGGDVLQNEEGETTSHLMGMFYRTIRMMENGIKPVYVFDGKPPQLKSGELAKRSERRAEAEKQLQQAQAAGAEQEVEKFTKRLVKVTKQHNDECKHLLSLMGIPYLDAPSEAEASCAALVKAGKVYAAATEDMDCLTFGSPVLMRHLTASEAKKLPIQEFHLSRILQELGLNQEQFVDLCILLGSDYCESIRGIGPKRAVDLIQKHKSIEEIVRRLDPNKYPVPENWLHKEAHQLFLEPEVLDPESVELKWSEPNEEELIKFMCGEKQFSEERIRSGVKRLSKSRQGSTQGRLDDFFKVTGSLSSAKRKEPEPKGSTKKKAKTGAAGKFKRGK
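FEN1 at 10 nM, compound pretreatment for 15 min (room temperature), 50 nM final substrate to initiate; endpoint reads at 0 and 15 min; DMSO-only plates used as vehicle background.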
PGK inhibitor – T. brucei PGK inhibition; PGK/GAPDH coupled, Kinase-Glo luminescence, 60 min; Potency, µM (top dose mostly 57.5 µM), for inactives: top-dose activity change, negative = inhibition, usual class: inhibitors; 380,000 tested, 0.043% active; note: potency is the fitted concentration of half-maximal effect; nearly all actives have a fitted effect of over 60% in size
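Recombinant glycosomal PGK reaction used 1,3-bisphosphoglycerate generated in-well by GAPDH (100nM final) in 100mM TEA pH 7.6, 5mM MgCl2, 0.01% Tween-20. After 60 minutes at room temperature, ATP was read by Kinase-Glo Plus luminescence end-point.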
TDP1 inh – TDP1 (human) enzyme inhibition. Potency, µM (doses to about 130 µM), for inactives: top-dose activity change, negative = inhibition, usual class: inhibitors. recombinant TDP1, AlphaScreen DNA substrate cleavage. Q9NUW8. 350,000 tested, 0.28% active; note: potency is the fitted concentration of half-maximal effect; nearly all actives have a fitted effect of over 40% in size
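Compounds were preincubated with Tdp1 (1 nM final) for 15 min at room temperature before substrate (15 nM final) started a 5 min reaction; beads (10 ug/ml final) were then added for 10 min before AlphaScreen detection.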
PI5P4Ka inh – blocks human PI5P4K alpha kinase activity; P48426; PI5P4Kalpha enzyme, ADP-Glo luminescence, 60 min; hits give low values; AID 652105; max response, %; 330,000 tested, 1.2% active; active = max response of -50% or lower; inconclusive = between -30% and -50%; inactive = -30% or higher; note: value at the top dose of about 77 µM
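PI5P4Kalpha ADP-Glo assay; 5 microM ATP final; 60 min RT reaction; HEPES pH 7.4/EGTA/CHAPS, 5% DMSO; controls lacking substrate or enzyme; luminescent end-point.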
WRN helicase inh – WRN helicase (human) inhibition. WRN helicase unwinding, fluorescent forked duplex, kinetic. Q14191. Potency, µM (series often up to 114 µM), without a hit: at the top dose activity change, negative = inhibition, actives largely listed as inhibitors. 360,000 tested, 0.46% active. AID 651768; note: potency is the fitted concentration of half-maximal effect; nearly all actives have a fitted effect of over 55% in size
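Screening of the MLSMR collection measured strand separation of a quenched forked DNA duplex (100 nM) by 20 nM WRN with 2 mM ATP, all final. Compounds were preincubated with enzyme 15 min at room temperature.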
Tb PFK inh – inhibitors of T. brucei phosphofructokinase; O15648; T. brucei PFK, ADP-Glo luminescence; Potency, µM (highest dose often 57.5 µM), for inactives: at the highest dose activity, negative = inhibition, most hits filed as inhibitors; 330,000 tested, 0.17% active;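 note: potency is the fitted concentration of half-maximal effect; 0% = uninhibited 1x PFK enzyme wells and -100% = no-enzyme wells; nearly all actives have a fitted effect of over 60% in size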
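In TEA buffer at pH 8.0 with 5 mM MgCl2, enzyme (1.25 nM) converted F6P (0.5 mM) and ATP (0.1 mM) for 45 min at room temperature. ADP product was read by luciferase luminescence.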
Starred values were filed as active, the others as inactive; i = inactive; ? = inconclusive; · = no result given; [ ] = remark or other dose. Unless noted, calls come from the whole dose curve; as a rule, active = well fitted curve in the direction sought with a large enough effect; inconclusive = small, poorly fitted or top-dose-only effect, or another doubt; inactive = no such curve, though single readings can be large; an effect the other way counts as inactive or inconclusive. Unless noted, % is set by controls: 0 for no effect and ±100 for the full control effect.

SMILES	FEN1 inhibitor	PGK inhibitor	TDP1 inh	PI5P4Ka inh	WRN helicase inh	Tb PFK inh
c1cc(-c2cnn3cc(-c4ccc(OCCN5CCCCC5)cc4)cnc23)ccn1	·	·	7.5%	·	·	·
Clc1ccc(-c2csc3ncnc(Sc4nnnn4-c4ccccc4)c23)cc1	-2.0%	·	·	·	·	·
O=C(CN1CCOCC1)N/N=C/c1ccc(-c2ccc(C(=O)O)cc2)o1	9.6%	-7.8%	31.6µM*	-16.8	-8.2%	3.5%
C=CCn1c(SCC(=O)c2ccc(CNC(C)=O)o2)nc2scc(C3CC3)c2c1=O	-14.4%	-6.1%	2.4%	-56.0*	?	-24.7%
Cc1ccc(S(=O)(=O)C=CS(=O)(=O)c2ccc(C)cc2)cc1	·	-4.0%	·	-11.3	-19.1%	·
COc1cc2nc(N3CCCN(C)CC3)nc(Nc3ccncc3)c2cc1OC	14.1µM*	·	·	·	·	·
ClN=C1C=CC=CC1=NCl	·	·	·	-77.1*	?	·
COC1=CC(=Cc2c(N)n3nc(CC(=O)N4CCCCC4)sc3nc2=O)C=C(OC)C1=O	-31.6%	-3.9%	0.2%	-58.5*	-9.8%[11.6 µM]	-0.9%
CC(C)(C)n1ncc2c(=O)n(Cc3ccccc3)cnc21	2.7%	·	·	·	·	·
COC1=C(Br)C(=O)c2nc(C)ccc2C1=O	·	?	·	-68.0*	50.1µM*	·
[O-]c1c[n+](-c2ccc(-[n+]3cc([O-])on3)cc2)no1	-4.6%	-11.0%	-2.7%	-55.7*	-5.3%[11.6 µM]	0.7%
O=C(O)c1ccccc1O[C@@H]1O[C@H](C(=O)O)[C@@H](O)[C@H](O)[C@H]1O	·	·	3.6%	·	·	·
CC(/C=C/c1ccco1)=N\NC(=O)c1cc(Cl)ccc1O	-6.1%	7.2%	8.1%	-80.1*	?	?
Cc1ccc2nc(/C(C#N)=C/c3cccc(Br)c3)[nH]c2c1	-13.1%	-26.6%	·	·	·	·
Cc1cccc(/C=C\c2nc3ccccc3c(=O)[nH]2)c1	3.8%	-5.6%	2.6%	6.3	-24.3%[57.1 µM]	1.9%
Cc1ccc(/C=N/NC(=O)NC2CCCCC2)o1	-14.1%	-3.5%	6.0%	-1.1	1.1%	9.3%
O=S(=O)(O)c1cc(O)c2c(O)c(N=Nc3cc(Cl)ccc3O)c(S(=O)(=O)O)cc2c1	?	?	·	-76.1*	44.7µM*	?
CC(=O)OCC(NC(=O)C(CCCCNC(=O)OCc1ccccc1)NC(=O)OC(C)(C)C)C1OC(n2ccc(=O)[nH]c2=O)C(OC(C)=O)C1OC(C)=O (centres undefined)	0.2%	·	?	·	·	·
O=C1/C(=C\c2ccc(O)c(O)c2)SC(=S)N1Cc1ccccc1	?	-16.7%	·	?	11.2µM*	?
O=C(O)c1c(-c2ccccc2)oc2ccc(O)cc12	17.3%	3.7%	·	5.1	2.3%	2.4%
S=c1nc(-c2cc(Cl)ccc2Cl)[nH][nH]1	16.9%	3.4%	8.1%	-64.2*	-21.9%	-20.0%
Cc1ccnc2ccc(Br)cc12	19.4%	·	·	·	·	·
Cc1ccc(S(=O)(=O)N2CCN(c3nc(-n4c(=O)[nH]c5ccccc54)nc4ccccc34)CC2)cc1	8.0%	·	·	·	·	·
CCC(Nc1ncnc2ccc(-c3c(C)noc3C)cc12)c1ccccc1 (centres undefined)	·	·	6.8%	·	·	·
C=C(C)C(=O)Nc1cccc(C2=NOC3(C2)C[C@H](C(N)=O)N(C(=O)/C=C/C)C3)c1 (some centres undefined)	9.3%	?	·	-11.2	-28.7%[57.1 µM]	?
SMILES	FEN1 inhibitor	PGK inhibitor	TDP1 inh	PI5P4Ka inh	WRN helicase inh	Tb PFK inh
Cc1ccc2nc(Cl)c3cc(C(=O)NCCCN4CCC(C)CC4)sc3c2c1	16.5%	7.8%	-1.3%	·	·	·
O=C(c1ccccc1)N(Nc1ccccc1)c1ccccc1	-6.1%	-8.2%	-8.6%	0.4	-1.0%	-2.8%
COc1cc(C2Nc3cccc4cccc(c34)N2)cc(OC)c1OC(C)=O	31.6µM*	-17.9%	0.0%	?	-18.6%	-2.8%
COc1ccc(OC)c(C2=Nn3c(nnc3-c3ccccc3C)SC2)c1	·	·	11.5%	·	·	·
COc1cccc(CNc2nc(NCC3CC3)nc3ccsc23)c1	·	·	·	-23.5	-6.3%	·
Cc1cccc(NC(=O)CN2C(=O)CCSc3ccc(S(=O)(=O)N4CCOCC4)cc32)c1C	0.3%	-14.2%	35.5µM*	-17.6	-6.7%	-16.0%
CCNC(=O)C1CCCN(C(=O)c2cccc(OC(F)(F)F)c2)CC1 (centres undefined)	·	·	·	0.0	1.8%	·
Cn1c(=O)[nH]c(=O)c2c1[nH]c(=S)n2Cc1ccc(Cl)cc1	-8.8%	-6.5%	·	-91.6*	-5.9%	-15.6%
COC(=O)C1=C(C)N(CCCC(=O)O)C(=O)NC1c1ccc(OC)cc1 (centres undefined)	1.9%	-0.4%	·	-61.9*	3.3%	·
NC(=O)CC(NSc1ccccc1[N+](=O)[O-])C(=O)O (centres undefined)	1.5%	7.7%	9.0%	-57.1*	-3.2%	1.2%
CC(=O)c1ccc2c(c1)C1C=CCC1C(C(=O)O)N2 (centres undefined)	12.6µM*	14.1µM*	6.0%	-91.4*	14.1µM*	8.49µM*
COC(=O)c1ccc(OCCOc2ccccc2C)cc1	-15.3%	0.9%	79.4µM*	1.8	-20.5%	3.6%
CC(C)Oc1cccc(C(=O)Nc2ccc(-c3nc4cc(Cl)cc(Cl)c4o3)cc2)c1	-13.3%	i	-7.5%[12.3 µM]	·	·	·
COc1ccc(CN2C(=O)c3ccccc3NC2c2ccc(OC)c(COc3ccc(NC(C)=O)cc3)c2)cc1 (centres undefined)	·	·	0.0%	·	·	·
CS(=O)(=O)c1ccc(C(=O)OCC(=O)N2CCc3ccccc32)cc1[N+](=O)[O-]	-2.7%	·	0.5%	·	·	·
O=C(CSc1nnc2ccccn12)NC(=O)c1ccccc1Cl	18.1%	-20.2%	25.1µM*	?	-20.4%	-19.4%
N=C1/C(=C\c2ccc(OC(=O)c3ccco3)cc2)C(=O)N=C2SC(N3CCCCC3)=NN12	?	5.2%	·	-51.5*	-20.7%	2.2%
CC1=C/C(=C(/c2cc(C)c(O)c(Br)c2)c2ccccc2S(=O)(=O)O)C=C(Br)C1=O	?	?	·	-65.0*	?	-29.8%
C[C@H]1Cc2c(COc3ccccc3)nc3c(c2CO1)CN(S(=O)(=O)c1ccc(Cl)c2nonc12)CC3	·	·	9.2%[12.3 µM]	·	·	·
Oc1c(Br)cc(Br)cc1/C=N/c1nc2c(s1)CCCC2	-18.1%	-11.7%	·	-54.4*	?	·
Cc1ccc(N=C2NC(=O)/C(=C/C=C/c3ccco3)S2)cc1	50.1µM*	-14.1%	-5.6%	-77.8*	35.5µM*	-20.0%
Cc1cccc(NC(=O)CSc2nc3ccc(NC(=O)COc4ccc(Cl)cc4)cc3s2)c1	2.1%	2.3%	-0.5%	·	·	·
